Measured values from PubChem BioAssay (Tox21).
Inconclusive results are not listed. Activity calls are given as the source filed them. Unless noted, calls come from the whole dose curve; as a rule, active = well fitted curve in the direction sought with a large enough effect in the repeat runs; inconclusive = weak or mixed curves; inactive = no such curve, though single readings can be large; an effect the other way counts as inactive or inconclusive.

Columns and labels:
[1] = biological target: Androgen receptor (Homo sapiens) (UniProt P10275); assay: qHTS assay to identify small molecule antagonists of the androgen receptor (AR) signaling pathway using the MDA cell line in the presence of 0.5 nM R1881 (AID 1259243); note: nearly all actives have a fitted effect of over 50% in size; note: potency is the fitted concentration of half-maximal effect
Androgen receptor (Homo sapiens), sequence (P10275 whole entry, looked up): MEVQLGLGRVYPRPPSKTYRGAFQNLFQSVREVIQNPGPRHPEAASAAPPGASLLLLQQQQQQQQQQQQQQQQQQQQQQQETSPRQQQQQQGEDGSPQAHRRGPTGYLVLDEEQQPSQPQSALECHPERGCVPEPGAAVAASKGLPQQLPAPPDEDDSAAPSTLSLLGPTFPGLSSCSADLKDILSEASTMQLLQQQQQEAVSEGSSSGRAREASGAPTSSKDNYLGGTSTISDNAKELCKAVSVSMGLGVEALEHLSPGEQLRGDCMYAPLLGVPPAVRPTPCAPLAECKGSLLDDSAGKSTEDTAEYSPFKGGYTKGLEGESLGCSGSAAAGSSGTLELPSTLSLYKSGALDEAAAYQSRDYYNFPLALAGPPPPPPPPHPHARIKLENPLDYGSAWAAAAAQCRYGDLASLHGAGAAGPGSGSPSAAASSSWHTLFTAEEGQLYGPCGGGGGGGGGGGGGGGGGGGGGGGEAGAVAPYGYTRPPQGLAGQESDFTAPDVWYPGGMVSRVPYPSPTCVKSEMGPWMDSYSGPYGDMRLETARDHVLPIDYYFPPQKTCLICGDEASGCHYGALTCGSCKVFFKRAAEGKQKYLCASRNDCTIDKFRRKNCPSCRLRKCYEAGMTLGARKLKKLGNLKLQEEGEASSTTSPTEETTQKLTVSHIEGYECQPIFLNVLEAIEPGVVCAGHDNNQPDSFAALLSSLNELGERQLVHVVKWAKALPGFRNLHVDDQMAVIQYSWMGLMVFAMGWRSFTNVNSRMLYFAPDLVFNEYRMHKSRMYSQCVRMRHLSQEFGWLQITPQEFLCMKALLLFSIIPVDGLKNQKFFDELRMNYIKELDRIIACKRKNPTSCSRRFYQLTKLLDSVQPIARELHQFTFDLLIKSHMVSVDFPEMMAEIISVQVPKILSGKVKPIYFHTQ
In short: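 We exposed MDA-kb2 cells to compounds under 0.5 nM R1881 stimulation for 16 hr at 37C and quantified MMTV-driven luciferase by luminescence.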

[2] = biological target: Estrogen receptor (Homo sapiens) (UniProt P03372); assay: qHTS assay to identify small molecule antagonists of the estrogen receptor alpha (ER-alpha) signaling pathway using the BG1 cell line in the presence of 0.1 nM 17-beta-estradiol (AID 1259244); note: nearly all actives have a fitted effect of over 50% in size; note: potency is the fitted concentration of half-maximal effect
Estrogen receptor (Homo sapiens), sequence (P03372 whole entry, looked up): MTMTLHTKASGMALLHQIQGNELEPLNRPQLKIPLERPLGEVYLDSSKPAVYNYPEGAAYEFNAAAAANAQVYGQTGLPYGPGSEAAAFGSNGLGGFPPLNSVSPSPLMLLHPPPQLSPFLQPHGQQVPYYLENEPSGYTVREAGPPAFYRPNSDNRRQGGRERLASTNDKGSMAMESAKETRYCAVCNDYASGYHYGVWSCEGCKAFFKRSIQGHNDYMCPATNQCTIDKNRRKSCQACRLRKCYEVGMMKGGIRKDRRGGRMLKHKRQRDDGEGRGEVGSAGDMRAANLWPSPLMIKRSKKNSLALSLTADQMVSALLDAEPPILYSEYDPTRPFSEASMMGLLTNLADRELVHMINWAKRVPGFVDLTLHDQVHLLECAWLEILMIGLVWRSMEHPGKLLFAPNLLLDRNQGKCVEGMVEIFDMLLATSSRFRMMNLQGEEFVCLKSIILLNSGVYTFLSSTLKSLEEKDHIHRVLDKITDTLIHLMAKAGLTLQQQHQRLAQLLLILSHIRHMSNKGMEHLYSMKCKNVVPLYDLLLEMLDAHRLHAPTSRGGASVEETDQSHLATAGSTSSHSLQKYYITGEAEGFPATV
In short: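 VM7Luc4E2; 4xERE-luciferase; 0.1 nM E2 final; 22 h co-incubation, 37C; ONE-Glo luminescence after 30 min at room temperature.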

[3] = qHTS assay to identify small molecule HDAC inhibitors (AID 1259364);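 note: wild-type HCT-116 cells with endogenous class I/II HDAC activity; top concentration of the series differs between compounds; nearly all actives have a fitted effect of over 45% in size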
In short: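 Relative class I and II HDAC activity is taken from the luminogenic signal in HCT-116 cells, with compound exposure 2 hr and reagent development 30 min at room temperature.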

[4] = qHTS assay to identify small molecule HDAC inhibitors - cell viability counter screen (AID 1259365); note: series mostly up to about 92 µM; nearly all actives have a fitted effect of over 50% in size
In short: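 After overnight seeding at 1,500 cells per well, wild-type HCT-116 cultures took up compounds in DMSO for 2hr at 37 C. Viable cell content came from luminescence with CellTiter-Glo.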

[5] = qHTS assay to identify small molecule agonists of the sonic hedgehog signaling (Shh) pathway - cell viability counter screen (AID 1259366); note: nearly all actives have a fitted effect of over 50% in size
In short: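 Same-well cytotoxicity read. Gli1-Luc reporter 3T3 cells; compounds 24hr, 37C/5% CO2; CellTiter-Fluor fluorescence.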

[6] = qHTS assay to identify small molecule antagonists of the sonic hedgehog signaling (Shh) pathway - cell viability counter screen (AID 1259367); note: nearly all actives have a fitted effect of over 55% in size
In short: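 Using CellTiter-Fluor, viability of Gli1-Luc reporter 3T3 cells is read by fluorescence in the wells used for the Shh luciferase assay. Treatment lasts 23 hr with conditioned medium, then reagent 1 hr at 37C.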

[7] = qHTS assay to identify small molecule agonists of the sonic hedgehog signaling (Shh) pathway (AID 1259368; calls by dose curve;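 note: NIH/3T3-derived 3T3Gli1-Luc cells carrying a stable Gli1-driven firefly luciferase reporter; series mostly up to about 92 µM; nearly all actives have a fitted effect of over 15% in size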)
In short: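 Mouse fibroblast (NIH/3T3) reporter cells with stably integrated Gli1-Luc were treated 24 hr with compound; firefly luciferase luminescence served as the read-out.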

[8] = qHTS assay to identify small molecule antagonists of the sonic hedgehog signaling (Shh) pathway (AID 1259369; calls by dose curve; note: nearly all actives have a fitted effect of over 45% in size; note: potency is the fitted concentration of half-maximal effect)
In short: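 Conditioned medium drives Shh signalling in 3T3Gli1-Luc cells; compounds in DMSO co-applied, 24hr at 37 C, then luciferase luminescence.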

[9] = qHTS assay to identify small molecule agonists of the androgen receptor (AR) signaling pathway in the presence of an antagonist - cell viability counter screen (AID 1259379);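 note: MDA-kb2 human breast cancer cells carrying an MMTV luciferase reporter; series mostly up to about 92 µM; nearly all actives have a fitted effect of over 25% in size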
In short: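 A CellTiter-Fluor read-out measured viability of MDA-kb2 reporter cells (MMTV promoter with AR and GR response elements). Treatment: nilutamide 3.0uM final with compounds at 15 concentrations, 16 hr, 37C, 0% CO2.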

[10] = qHTS assay to identify small molecule agonists of the estrogen receptor beta (ER-beta) signaling pathway - cell viability counter screen (AID 1259380); note: nearly all actives have a fitted effect of over 30% in size; note: potency is the fitted concentration of half-maximal effect
In short: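 Cells used were ER-beta-UAS-bla HEK293T in medium with 2% charcoal-stripped FBS. They were treated for 16 hr at 37C. Viability came from CellTiter-Glo luminescence.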

[11] = qHTS assay to identify small molecule antagonists of the estrogen receptor beta (ER-beta) signaling pathway - cell viability counter screen (AID 1259382); note: series mostly up to about 92 µM; nearly all actives have a fitted effect of over 55% in size
In short: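 Agonist-stimulated (1nM E2) ER-beta-UAS-bla HEK293T cells are incubated with library compounds for 16 hr at 37C. Cell viability is then assessed in the reporter-assay wells by adding CellTiter-Glo and reading luminescence after 30 min.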

[12] = biological target: Estrogen receptor (Homo sapiens) (UniProt P03372); assay: qHTS assay to identify small molecule agonists of the estrogen receptor alpha (ER-alpha) signaling pathway in the presence of an antagonist (AID 1259383; calls by dose curve; note: top concentration of the series differs between compounds; nearly all actives have a fitted effect of over 15% in size)
In short: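 Using VM7Luc4E2 cells seeded 24hr before treatment, antagonist ICI-182,780 (10.0nM final) was added, followed by compounds at 15 concentrations. Plates incubated 22hr; ONE-Glo luminescence quantified reporter activity.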

[13] = qHTS assay to identify small molecule agonists or antagonists of the thyroid stimulating hormone receptor (TSHR) signaling pathway - wild type cell line counter screen (AID 1259384; calls by dose curve)
In short: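 Counter screen in untransfected Hek293: compounds (15-point titration, triplicate) plus phosphodiesterase inhibitor Ro20-1724 added after 18 h plating; 30 min RT. Intracellular cAMP via competitive d2/cryptate immunoassay, 1 h incubation.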

[14] = biological target: Thyrotropin receptor (Homo sapiens) (UniProt P16473); assay: qHTS assay to identify small molecule antagonists of the thyroid stimulating hormone receptor (TSHR) signaling pathway (AID 1259385; calls by dose curve; note: nearly all actives have a fitted effect of over 20% in size)
Thyrotropin receptor (Homo sapiens), sequence (P16473 whole entry, looked up): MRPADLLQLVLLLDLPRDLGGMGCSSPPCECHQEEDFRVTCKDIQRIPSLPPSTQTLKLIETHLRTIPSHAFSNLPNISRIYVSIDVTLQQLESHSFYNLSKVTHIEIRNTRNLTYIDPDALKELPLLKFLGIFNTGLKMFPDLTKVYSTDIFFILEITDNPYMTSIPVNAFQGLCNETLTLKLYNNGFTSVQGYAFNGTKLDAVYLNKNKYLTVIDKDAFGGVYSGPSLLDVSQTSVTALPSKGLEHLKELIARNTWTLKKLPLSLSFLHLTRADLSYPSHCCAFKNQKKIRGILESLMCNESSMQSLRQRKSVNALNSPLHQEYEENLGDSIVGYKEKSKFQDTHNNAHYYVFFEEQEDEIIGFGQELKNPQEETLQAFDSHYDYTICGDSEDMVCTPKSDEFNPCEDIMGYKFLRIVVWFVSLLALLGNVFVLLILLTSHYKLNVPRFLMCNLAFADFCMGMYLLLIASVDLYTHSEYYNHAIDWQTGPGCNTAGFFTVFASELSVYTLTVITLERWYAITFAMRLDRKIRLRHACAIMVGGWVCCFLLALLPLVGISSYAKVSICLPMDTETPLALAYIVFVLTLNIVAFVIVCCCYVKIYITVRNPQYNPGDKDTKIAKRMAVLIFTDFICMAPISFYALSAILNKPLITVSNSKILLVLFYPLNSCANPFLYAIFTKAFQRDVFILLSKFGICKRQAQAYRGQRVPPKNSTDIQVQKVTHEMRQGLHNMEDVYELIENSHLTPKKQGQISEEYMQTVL
In short: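 Antagonist mode: compound-treated TSHR-expressing HEK293 cells were stimulated with 1.5 ng/mL TSH (final) in presence of Ro20-1724 for 30 min at RT. HTRF cAMP detection after 1 h; each compound tested at 15 concentrations, triplicate.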

[15] = qHTS assay to identify small molecule agonists of the estrogen receptor alpha (ER-alpha) signaling pathway in the presence of an antagonist - cell viability counter screen (AID 1259386);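 note: series mostly up to about 92 µM; cells exposed to compounds for 22 h at 37 °C before the viability read; nearly all actives have a fitted effect of over 30% in size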
In short: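 ICI-182,780 at 10.0nM final accompanies the compound titration (15 concentrations, 22hr, 37C) on VM7Luc4E2 cells. The CellTiter-Fluor fluorescence readout runs in the same wells as the luciferase assay.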

[16] = biological target: Progesterone receptor (Homo sapiens) (UniProt P06401); assay: qHTS assay to identify small molecule agonists of the progesterone receptor (PR) signaling pathway (AID 1346784; calls by dose curve; note: nearly all actives have a fitted effect of over 30% in size)
Progesterone receptor (Homo sapiens), sequence (P06401 whole entry, looked up): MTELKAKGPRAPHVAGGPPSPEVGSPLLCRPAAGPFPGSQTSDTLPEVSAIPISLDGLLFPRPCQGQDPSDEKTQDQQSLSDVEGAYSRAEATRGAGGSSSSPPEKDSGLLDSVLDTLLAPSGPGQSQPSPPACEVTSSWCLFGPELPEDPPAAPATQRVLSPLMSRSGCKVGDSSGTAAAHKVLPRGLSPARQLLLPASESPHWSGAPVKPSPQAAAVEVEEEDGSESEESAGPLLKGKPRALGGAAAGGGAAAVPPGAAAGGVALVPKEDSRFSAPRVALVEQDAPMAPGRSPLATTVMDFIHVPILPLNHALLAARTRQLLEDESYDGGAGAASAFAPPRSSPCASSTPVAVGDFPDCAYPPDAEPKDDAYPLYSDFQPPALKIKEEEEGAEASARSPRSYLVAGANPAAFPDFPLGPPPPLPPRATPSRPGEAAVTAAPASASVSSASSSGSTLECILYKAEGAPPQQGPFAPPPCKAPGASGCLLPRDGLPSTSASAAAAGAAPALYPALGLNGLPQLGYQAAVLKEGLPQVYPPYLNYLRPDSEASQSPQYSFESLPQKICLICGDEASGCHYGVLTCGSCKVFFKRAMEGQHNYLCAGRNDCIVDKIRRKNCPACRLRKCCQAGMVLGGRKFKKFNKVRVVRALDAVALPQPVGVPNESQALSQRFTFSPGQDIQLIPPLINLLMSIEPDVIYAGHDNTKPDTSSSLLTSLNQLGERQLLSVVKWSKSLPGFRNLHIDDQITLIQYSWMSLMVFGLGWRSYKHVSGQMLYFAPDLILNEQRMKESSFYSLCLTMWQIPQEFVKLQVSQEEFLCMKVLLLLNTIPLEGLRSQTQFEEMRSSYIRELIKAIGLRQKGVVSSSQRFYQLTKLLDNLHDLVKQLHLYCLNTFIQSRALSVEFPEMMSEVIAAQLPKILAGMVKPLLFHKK
In short: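 Compounds were tested for PR agonism in HEK 293T cells bearing a beta-lactamase gene under UAS control. Treatment lasted 16 hr at 37C; signal came from fluorescence of a FRET substrate.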

[17] = biological target: Estrogen receptor beta (Homo sapiens) (UniProt Q92731); assay: qHTS assay to identify small molecule agonists of the estrogen receptor beta (ER-beta) signaling pathway (AID 1259377; active = well fitted activation curve with a large enough effect in the signal ratio in the repeat runs, not every such curve was filed as active; the % refers to the signal ratio)
Estrogen receptor beta (Homo sapiens), sequence (Q92731 whole entry, looked up): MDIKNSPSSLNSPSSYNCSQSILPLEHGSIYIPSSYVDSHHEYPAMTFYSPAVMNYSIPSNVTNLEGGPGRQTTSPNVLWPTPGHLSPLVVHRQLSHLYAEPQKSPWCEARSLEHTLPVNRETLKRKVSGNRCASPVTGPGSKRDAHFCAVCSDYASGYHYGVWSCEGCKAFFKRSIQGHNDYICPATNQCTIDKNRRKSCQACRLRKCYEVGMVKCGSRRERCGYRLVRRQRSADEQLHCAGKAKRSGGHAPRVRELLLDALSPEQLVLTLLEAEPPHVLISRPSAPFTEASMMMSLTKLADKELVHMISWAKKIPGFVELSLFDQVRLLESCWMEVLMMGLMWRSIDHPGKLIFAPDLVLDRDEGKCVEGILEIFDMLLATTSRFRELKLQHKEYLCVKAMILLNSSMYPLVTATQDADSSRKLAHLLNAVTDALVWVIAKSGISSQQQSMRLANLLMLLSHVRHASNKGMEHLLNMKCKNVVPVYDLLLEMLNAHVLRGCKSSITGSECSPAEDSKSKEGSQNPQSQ
In short: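 Read-out: beta-lactamase FRET fluorescence. Cell line: ER-beta-UAS-bla HEK293T in 2% charcoal-stripped FBS. Exposure: 16 hr at 37C. Substrate step: 2 h at room temperature.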

[18] = biological target: Estrogen receptor beta (Homo sapiens) (UniProt Q92731); assay: qHTS assay to identify small molecule antagonists of the estrogen receptor beta (ER-beta) signaling pathway (AID 1259378; active = well fitted inhibition curve with a large enough effect in the signal ratio in the repeat runs, not every such curve was filed as active; the % refers to the signal ratio)
In short: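 Antagonist mode: compounds added to beta-lactamase reporter HEK293T ER-beta-UAS cells stimulated with E2 (1nM final), 16 hr at 37C. LiveBLAzer B/G FRET substrate, 2 hours room temperature, fluorescence read-out.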

[19] = biological target: Androgen receptor (Homo sapiens) (UniProt P10275); assay: qHTS assay to identify small molecule agonists of the androgen receptor (AR) signaling pathway in the presence of an antagonist (AID 1259381; calls by dose curve; note: nearly all actives have a fitted effect of over 15% in size)
In short: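 Using human MDA-kb2 cells with an MMTV promoter–luciferase construct (AR and GR response elements), agonist activity is scored under 3.0uM nilutamide (final) co-treatment; 16hr incubation, 37C, luminescence readout via ONE-Glo.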
% is set by controls: 0 for no effect and ±100 for the full control effect.

CCC(C)c1ccccc1 (stereo unspecified)
inactive: Potency [1] | Potency [2] | Potency [3] | Potency [4] | Potency [5] | Potency [6] | Potency [7] | Potency [8] | Potency [9] | Potency [10] | Potency [11] | Potency [12] | outcome [13] | Potency [14] | Potency [15] | outcome [16]

COc1nccnc1CC(C)C
inactive: Potency [1] | Potency [2] | Potency [3] | Potency [5] | Potency [6] | Potency [7] | Potency [8] | Potency [17] | Potency [18] | Potency [9] | Potency [10] | Potency [19] | Potency [11] | Potency [12] | Potency [14] | Potency [15]

C=CC/C=C/C/C=C/C/C=C/C
inactive: Potency [1] | Potency [2] | Potency [3] | Potency [4] | Potency [6] | Potency [7] | Potency [8] | Potency [17] | Potency [18] | Potency [9] | Potency [10] | Potency [19] | Potency [11] | Potency [12] | outcome [13] | Potency [14] | Potency [15] | outcome [16]

CCCCCCCC(=O)OCC
inactive: Potency [1] | Potency [2] | Potency [3] | Potency [4] | Potency [5] | Potency [6] | Potency [7] | Potency [8] | Potency [10] | Potency [19] | Potency [12] | outcome [13] | Potency [14] | Potency [15] | outcome [16]

CCCCCCCOC(=O)c1ccccc1C(=O)OCCCCCCC
inactive: Potency [1] | Potency [2] | Potency [3] | Potency [4] | Potency [5] | Potency [6] | Potency [7] | Potency [9] | Potency [10] | Potency [19] | Potency [11] | Potency [12] | outcome [13] | Potency [14] | Potency [15] | outcome [16]

CCCCCCCCCCCCCCCCCO
inactive: activity, negative = inhibition [1] -1.74% [at 19 µM] | activity change, negative = inhibition [2] 0.173% [at 19 µM] | activity change, negative = inhibition [3] -0.454% [at 19 µM] | activity change, negative = cytotoxicity [4] 1.77% [at 19 µM] | viability change, negative = cytotoxic [5] -3.91% [at 19 µM] | viability change, negative = cytotoxic [6] 5.3% [at 19 µM] | activity change [7] -2.43% [at 18.9 µM, active compounds read high] | activity change, negative = inhibition [8] -1.47% [at 19 µM] | activity change, negative = cytotoxicity [9] 1.97% [at 19 µM] | activation [19] -1.33% [at 19 µM] | activity change, negative = cytotoxicity [11] 3.37% [at 19 µM] | activation [12] -1.67% [at 19 µM] | activity change, negative = cytotoxicity [15] 2.39% [at 19 µM] | activation [16] -3.68% [at 19 µM]

CC(=O)OC1CCCCC1
inactive: Potency [1] | Potency [2] | Potency [3] | Potency [4] | Potency [6] | Potency [7] | Potency [8] | Potency [9] | Potency [10] | Potency [11] | Potency [12] | outcome [13] | Potency [14] | Potency [15] | outcome [16]

NC(=O)c1nc(-c2cccc(-c3cc(F)ccc3OCC(F)(F)C(F)(F)F)c2)n[nH]1
active: Potency [1] 54.5 µM | Potency [2] 54.5 µM | Potency [8] 3.06 µM | Potency [10] 61.1 µM
inactive: Potency [3] | Potency [4] | Potency [6] | Potency [7] | Potency [19] | Potency [12] | outcome [13]
